Measurements taken from the OligoGym collection.

Target: FAM151A
Experiment: pooled miR-30 sensor sort-seq; sequence = guide strand
Details: shRNA
Also: reference of the scale not given here.

Sequence | sensor-assay potency score (higher = more potent)
TTCTACATTGACGTCAGCCTCC | -0.0868
TAAGATGTCAGCGTTGATCCAT | 0.0658
ATGACCACCACAGACACACAGG | -1.21
TAGCCTGTAGTAGACTCGGGTC | -0.281
TAGCATATCTGTGAGCAGCTGT | 0.652
TTCCTCTGTCAGCTGCCGCAGG | -0.626

Target: FAM151B
Experiment: as above
Details: shRNA

Sequence | sensor-assay potency score (higher = more potent)
TATTGCTTTTCATAACTTCAGT | -0.677
TAGAGTATTATCACTGTTTGTT | 0.198
TATTTTCACTCCAAGATCCTGG | -0.051
TAATGTAAAGTAAATCTTCAAC | -0.985
TACAACTGCCAGACTTTTGAAA | -0.597
TATGAAACCAAAACACAGGAAA | -1.05
TTTTCCAGTCCAAATAGTCAGG | -1.41
TTTGCATCTATTACTTTGCTAT | -0.561
TTTGATTTCTTTAACAGCCAAA | -1.02
TCTTCTGCTGTAATCTGGCTAT | -0.597
TTGAAATCCAGCTTGATGCCTT | 0.157
TTAGCTGCATGATACCAGGTGA | -0.378

Target: FAM154A
Experiment: as above
Details: shRNA

Sequence | sensor-assay potency score (higher = more potent)
TTTGTATATCCTGTGACCCAAA | -1.34
TTAATCTGAAGTGCAGGTCGGC | -0.481
TTTTATGGGGTAATCGTCCTGG | 0.26
TAATCTGAAGTGCAGGTCGGCA | -1.32
TTAGTCACATCCTCCAAGGGGA | 0.0144
TTGTCCAACAAATAATTCTCAG | -0.941
TTGGCTTGAAGGACTCTCTGGG | 0.798
TTGTAGTCATCCTTGGTGGTGG | 0.0888
TTGTTTTTTGTCATTTTAGGGA | -0.361
AAGCTTGGTACTTATCTCGAAA | -0.971
TTATCTCGAAACTCAGTGGTGT | 0.244
TAGTTCTCGGTATATTCGGAGA | -1.23

Target: FAM162A
Experiment: as above
Details: shRNA

Sequence | sensor-assay potency score (higher = more potent)
TTTTTGAAGCGACCTGACCATA | -1.33
TTCACTCGCATCTTGTTCTTTG | -0.205
TAACCATGAAGATGCATCCTAC | -0.864
TTAGAGATGAGGAAACATCTCT | 0.0745
TAGATAGCTGATCTTCACTCGC | 0.225
TTAAAGTCTCGTGTCTTTGGGC | 0.109
ATAGCTGATCTTCACTCGCATC | -1.3
TTCTACAGCAGAAATACGGAAA | -0.939
TAAAACAGCTTCCTGCTGCCAG | -0.369
TCACATAACCTAAAACAGCTTC | -0.389
